Data on 14 molecules can be found in PubChem BioAssay (NCI).

This is part of a sample that, as a whole, favours compounds with a hit. Of some 83,000 tested, about 20% had one in any assay.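 Percent growth is the endpoint: 0 to 100 indicates growth inhibition (40 means 60% inhibition), 0 means no net growth, and negative values indicate cell death.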 Values without a mark were called inactive. The source made the active and inactive calls. How the source made its calls: active means growth percent below 10; inactive means the rest.

Some test systems named below: DU-145 prostate; K-562 leukemia; MALME-3M melanoma; MDA-MB-231 breast; SF-268 CNS; SF-295 CNS; SF-539 CNS; UACC-257 melanoma; M14 melanoma.
Common to all, as to test: NCI-60 one-dose screen, 48 h (100 = growth as untreated, 0 = no growth, -100 = all killed)
What all share (conditions): 10 µM

As to `NS(=O)(=O)c1ccc(NC(=O)CSc2ccc(-c3ccc(Cl)cc3)nn2)c(Br)c1`, the growth was 32.5% in the assay on DU-145 prostate; 74.6% in the assay with K-562 leukemia; 29.2% in the assay on MALME-3M melanoma; 8.72% (active) with MDA-MB-231 breast; 27.9% in the assay with SF-268 CNS; 3.43% (active) with SF-295 CNS. Further, the growth in the assay on SF-539 CNS was 28.4%; in the assay with UACC-257 melanoma, 75.5%; with M14 melanoma, 85.1%.
On to `COc1cc(/C=C/C(=O)c2ccc(S(=O)(=O)NCCNc3nc(Nc4ccc(F)cc4)nc(N(C)C)n3)cc2)cc(OC)c1OC`, for which the growth in the assay with DU-145 prostate was 5.6% (active); with K-562 leukemia, 4.79% (active); in the assay with MALME-3M melanoma, 53.7%; with MDA-MB-231 breast, -44.8% (active); in the assay with SF-268 CNS it was 11.1%; in the assay on SF-295 CNS it was 13.5%. Moreover, the growth in the assay on SF-539 CNS was -94.9% (active); with UACC-257 melanoma, 71.6%; in the assay with M14 melanoma, 5.45% (active).
`CC[C@]12C=CCN3CC[C@@]4(c5cc(C#CCNc6ccc(C)c(Nc7nccc(-c8cccnc8)n7)c6)c(OC)cc5N(C)[C@H]4[C@@](O)(C(=O)OC)[C@@H]1OC(C)=O)C32` (stereo partly specified): the growth is 59.7% in the assay with DU-145 prostate; 35.1% in the assay with K-562 leukemia; 61.1% in the assay on MALME-3M melanoma; 39.6% with MDA-MB-231 breast; 57.9% with SF-268 CNS; 39.5% in the assay on SF-295 CNS. Moreover, the growth with SF-539 CNS was 8.99% (active); in the assay on UACC-257 melanoma, 70.2%; in the assay with M14 melanoma it was 45.1%.
Consider `COc1cc(/C=C/C(=O)c2ccc(C(F)(F)F)cc2)ccc1Oc1nc(Nc2ccc(F)cc2)nc(N(C)C)n1`, for which the growth in the assay with DU-145 prostate is 82.9%; in the assay with K-562 leukemia it was 48.2%; with MALME-3M melanoma, 87.7%; in the assay on MDA-MB-231 breast it was 85.6%; with SF-268 CNS it was 65.5%; in the assay with SF-295 CNS, 64.1%. In addition, the growth in the assay with SF-539 CNS was 93.8%; in the assay with UACC-257 melanoma it was 75.1%; with M14 melanoma it was 72.8%.
Regarding `Cc1ccc(/C(CSc2nnc(-c3c[nH]c4ccccc34)n2-c2ccccc2)=N/O)cc1`, the growth in the assay on DU-145 prostate is -60.2% (active); in the assay on K-562 leukemia, 1.59% (active); in the assay on MALME-3M melanoma it was 16.7%; in the assay on MDA-MB-231 breast, -82.1% (active); with SF-268 CNS, -60.1% (active); with SF-295 CNS, -49.9% (active). In addition, the growth with SF-539 CNS was 10.1%; in the assay with UACC-257 melanoma, 35.7%; with M14 melanoma it was -64.4% (active).
For the molecule `O=C(CNc1nc(-c2ccccc2)cs1)Nc1ccc(Cl)cc1`, the growth with DU-145 prostate was -93.3% (active); in the assay on K-562 leukemia, -16.4% (active); with MALME-3M melanoma, -90.3% (active); in the assay on MDA-MB-231 breast it was -94.3% (active); with SF-268 CNS, -49% (active); with SF-295 CNS it was -96.9% (active). Further, the growth in the assay on SF-539 CNS is -98.8% (active); with UACC-257 melanoma it was -78.8% (active); in the assay on M14 melanoma, -90.9% (active).
For the molecule `CCCn1c(=O)c2[nH]c(-c3ccc(OCc4nc5ccc(C#N)cc5[nH]4)cc3)nc2n(CCC)c1=O`, the growth with DU-145 prostate was 79%; in the assay with K-562 leukemia it was 41.6%; with MALME-3M melanoma, 73.2%; in the assay with MDA-MB-231 breast, 30.8%; in the assay on SF-268 CNS, 80.4%; with SF-295 CNS, 76.7%. In addition, the growth in the assay on SF-539 CNS is 64.9%; with UACC-257 melanoma it was 99.5%; in the assay with M14 melanoma, 99.6%.
Take `CC1(C)[C@@H](NCO)CC[C@]2(C)[C@H]3C(=O)C=C4[C@@H]5C[C@](C)(CO)CC[C@]5(C)CC[C@@]4(C)[C@]3(C)CC[C@@H]12`: the growth in the assay on DU-145 prostate was 79.4%; in the assay on K-562 leukemia, 8.51% (active); in the assay with MALME-3M melanoma it was 49%; in the assay with MDA-MB-231 breast, 44.2%; in the assay with SF-268 CNS, 68.8%; with SF-295 CNS, 2.19% (active). Also, the growth in the assay on SF-539 CNS was 45.4%; with UACC-257 melanoma, 33.4%; in the assay on M14 melanoma it was 25.5%.
Consider `CCOc1ccc(/C=N/NC(=O)Cn2nc(Cc3ccc([N+](=O)[O-])cc3)c3onc(C)c3c2=O)cc1`, for which the growth was -15.2% (active) in the assay with DU-145 prostate; 62.5% in the assay with K-562 leukemia; -2.13% (active) in the assay with MALME-3M melanoma; -19.9% (active) in the assay with MDA-MB-231 breast; -8.68% (active) with SF-268 CNS; 1.32% (active) with SF-295 CNS. In addition, the growth was -64.5% (active) with SF-539 CNS, 70.3% in the assay with UACC-257 melanoma and 50.9% in the assay with M14 melanoma.
For `CCOC(=O)C1=C(N)N(c2ccc(C)cc2)C2=C(C(=O)CC(C)(C)C2)C1c1ccccc1OC` (stereo unspecified), the growth in the assay on DU-145 prostate was 107%; in the assay on K-562 leukemia, 98.4%; in the assay on MALME-3M melanoma, 93.4%; in the assay with MDA-MB-231 breast, 95.5%; with SF-268 CNS it was 100%; with SF-295 CNS, 91%. The growth with SF-539 CNS is 101%; in the assay with UACC-257 melanoma, 104%; with M14 melanoma it was 112%.
For `CC1(c2ccccc2)NC(=O)N(CC(=O)Nc2ccc(C(=O)/C=C/c3ccc(Cl)cc3)cc2)C1=O` (stereo unspecified), the growth is 28% in the assay with DU-145 prostate; 2.06% (active) in the assay with K-562 leukemia; 34.8% in the assay on MALME-3M melanoma; 13.6% in the assay on MDA-MB-231 breast; 19.7% in the assay on SF-268 CNS; 8.45% (active) in the assay with SF-295 CNS. The growth with SF-539 CNS was -89.3% (active); with UACC-257 melanoma, 20.6%; in the assay on M14 melanoma, -26.9% (active).
On to `CC(=O)Nc1ccc(-c2cn(-c3cccc(C(=O)Nc4cccc(OC(F)(F)F)c4)c3)nn2)cn1`, for which the growth in the assay on DU-145 prostate was 84.4%; with K-562 leukemia it was 61.8%; with MALME-3M melanoma, 26.4%; with MDA-MB-231 breast, 97.4%; in the assay on SF-268 CNS, 86.3%; in the assay with SF-295 CNS, 87.4%. Besides, the growth with SF-539 CNS is 84.3%; in the assay with UACC-257 melanoma, 89.8%; in the assay on M14 melanoma, 80.4%.
On to `CCCn1c(=O)c2[nH]c(-c3ccc(OCc4nc5ccc(C)cc5[nH]4)cc3)nc2n(CCC)c1=O`, for which the growth with DU-145 prostate is 61.8%; in the assay with K-562 leukemia, 28.3%; in the assay with MALME-3M melanoma it was -69% (active); in the assay with MDA-MB-231 breast, -50.7% (active); in the assay on SF-268 CNS, 66.4%; in the assay with SF-295 CNS it was 12.6%. Further, the growth in the assay with SF-539 CNS was -84.2% (active); in the assay with UACC-257 melanoma it was 65.5%; with M14 melanoma, 59.7%.
With `O=C(Nc1ccc(Cl)c([N+](=O)[O-])c1)Nc1ccc(Cl)c([N+](=O)[O-])c1`, the growth was 18.4% with DU-145 prostate; 19.8% in the assay on K-562 leukemia; -11.2% (active) with MALME-3M melanoma; 17.5% in the assay on MDA-MB-231 breast; 18% in the assay on SF-268 CNS; 0.239% (active) with SF-295 CNS. The growth with SF-539 CNS was 11.4%; with UACC-257 melanoma, 36.9%; with M14 melanoma, 18.6%.
